# Test results from the supplement of paper PMC8728848.
# This is one part of a sample in which the strongest signals are shown more often than they occur.
# How the values were obtained:
# Experiment in all cases: glycan array binding signal (z-score within array); higher = stronger binding
# Conditions in all cases: glycan notation: IUPAC condensed, linker removed
# [1] = target: GlcNAc(b1-2)[GlcNAc(b1-6)]Man(a1-6)[GlcNAc(b1-2)Man(a1-3)]Man(b1-4)GlcNAc(b1-4)[Fuc(a1-6)]GlcNAc
# How it was run: (§1)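 From the Consortium for Functional Glycomics database, 3228 arrays were curated, keeping only those whose protein sequence was available. Binding is given as a within-array Z-score averaged across arrays sharing a protein sequence and across linkers. Negative Z-scores can be read as non-binding.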
# [2] = target: GlcNAc(b1-3)Gal(b1-4)Glc
# How it was run: as §1
# [3] = target: GlcNAc(b1-3)Gal(b1-4)GlcNAc(b1-3)Gal(b1-4)GlcNAc(b1-3)Gal(b1-4)GlcNAc(b1-2)Man(a1-3)[GlcNAc(b1-3)Gal(b1-4)GlcNAc(b1-3)Gal(b1-4)GlcNAc(b1-3)Gal(b1-4)GlcNAc(b1-2)Man(a1-6)]Man(b1-4)GlcNAc(b1-4)GlcNAc
# How it was run: as §1
# [4] = target: GlcNAc(b1-3)Gal(b1-4)GlcNAc(b1-3)Gal(b1-4)GlcNAc(b1-3)Gal(b1-4)GlcNAc(b1-3)Gal(b1-4)GlcNAc(b1-2)Man(a1-3)[GlcNAc(b1-3)Gal(b1-4)GlcNAc(b1-3)Gal(b1-4)GlcNAc(b1-3)Gal(b1-4)GlcNAc(b1-3)Gal(b1-4)GlcNAc(b1-2)Man(a1-6)]Man(b1-4)GlcNAc(b1-4)GlcNAc
# How it was run: as §1
# [5] = target: GlcNAc(b1-3)Gal(b1-4)GlcNAc(b1-6)[GlcNAc(b1-3)]Gal(b1-4)GlcNAc
# How it was run: as §1
# [6] = target: GlcNAc(b1-3)GalNAc
# How it was run: as §1
# [7] = target: GlcNAc(b1-4)GlcNAc(b1-4)GlcNAc
# How it was run: as §1
# [8] = target: GlcNAc(b1-4)GlcNAc(b1-4)GlcNAc(b1-4)GlcNAc(b1-4)GlcNAc
# How it was run: as §1
# [9] = target: GlcNAc(b1-4)GlcNAc(b1-4)GlcNAc(b1-4)GlcNAc(b1-4)GlcNAc(b1-4)GlcNAc
# How it was run: as §1
# [10] = target: Man(a1-3)[Man(a1-6)]Man(b1-4)GlcNAc(b1-4)[Fuc(a1-6)]GlcNAc
# How it was run: as §1
# [11] = target: Neu5Ac(a2-3)Gal(b1-3)GlcNAc(b1-2)[Neu5Ac(a2-3)Gal(b1-3)GlcNAc(b1-4)]Man(a1-6)[Neu5Ac(a2-3)Gal(b1-3)GlcNAc(b1-2)Man(a1-3)]Man(b1-4)GlcNAc(b1-4)GlcNAc
# How it was run: as §1
# [12] = target: Neu5Ac(a2-3)Gal(b1-3)[Neu5Ac(a2-6)]GlcNAc(b1-3)[Fuc(a1-3)[Gal(b1-4)]GlcNAc(b1-6)]Gal(b1-4)Glc
# How it was run: as §1
# [13] = target: Neu5Ac(a2-3)Gal(b1-4)[Fuc(a1-3)]GlcNAc(b1-3)Gal(b1-4)GlcNAc
# How it was run: as §1
# [14] = target: Neu5Ac(a2-3)Gal(b1-4)[Fuc(a1-3)]GlcNAc(b1-6)[Gal(b1-3)]GalNAc
# How it was run: as §1
# [15] = target: Neu5Ac(a2-3)[GalNAc(b1-4)]Gal(b1-4)GlcNAc
# How it was run: as §1
# [16] = target: Neu5Ac(a2-6)Gal(b1-3)GlcNAc(b1-3)[Gal(b1-4)GlcNAc(b1-6)]Gal(b1-4)Glc
# How it was run: as §1
# [17] = target: Neu5Ac(a2-6)Gal(b1-4)GlcNAc(b1-2)Man(a1-3)Man(b1-4)GlcNAc(b1-4)GlcNAc
# How it was run: as §1
# [18] = target: Neu5Ac(a2-6)Gal(b1-4)GlcNAc(b1-2)Man(a1-6)[GlcNAc(b1-2)Man(a1-3)]Man(b1-4)GlcNAc(b1-4)GlcNAc
# How it was run: as §1
# [19] = target: Neu5Ac(a2-6)Gal(b1-4)GlcNAc(b1-3)Gal(b1-4)GlcNAc(b1-3)[Neu5Ac(a2-6)Gal(b1-4)GlcNAc(b1-3)Gal(b1-4)GlcNAc(b1-6)]GalNAc
# How it was run: as §1
# [20] = target: Neu5Ac(a2-6)Gal(b1-4)GlcNAc(b1-3)Gal(b1-4)GlcNAc(b1-6)[Gal(b1-3)]GalNAc
# How it was run: as §1
# [21] = target: Neu5Ac(a2-6)GalNAc
# How it was run: as §1
# [22] = target: Neu5Ac(a2-6)GlcNAc(b1-4)GlcNAc(b1-4)GlcNAc
# How it was run: as §1
# [23] = target: Neu5Ac(a2-8)Neu5Ac(a2-3)Gal(b1-3)GalNAc(b1-4)[Neu5Ac(a2-8)Neu5Ac(a2-3)]Gal(b1-4)Glc
# How it was run: as §1
# [24] = target: Neu5Ac(a2-8)Neu5Ac(a2-8)Neu5Ac(a2-3)[Gal(b1-3)GalNAc(b1-4)]Gal(b1-4)Glc
# How it was run: as §1
# [25] = target: Neu5Ac(a2-8)Neu5Ac(a2-8)Neu5Ac(a2-3)[GalNAc(b1-4)]Gal(b1-4)Glc
# How it was run: as §1
binder,measurement,setting,value
Nc3LysM (protein) QFTVPPDTTAEPNTIKTCTWWHVAGSGDSCTSIASTYGITSEQFARWDMETTDSPKNPSVATACKLTVGNSYCIENNFGQDDPPTPSISSSTLIGTATTSTTASTTTGNGISTPTPIQEGMETATTTTSSGNGITTPTPTQAGMETVGNCDRFHLVKSGDQCGTIASTYGITLANFYSWNPAVGTSCQSLWLDTYVCVRTIGFVPPKTTTTTTKKPTSTTSAGGVATPTPTQPGMETVSGCKKFHKGRGNVSTVASGDQCGTIATRYGISLANFYSWNPAVGSSCQTLWLDYYVCVGR,glycan array binding signal (z-score),[1],-0.037
same,glycan array binding signal (z-score),[2],-0.132
same,glycan array binding signal (z-score),[3],-0.013
same,glycan array binding signal (z-score),[4],-0.036
same,glycan array binding signal (z-score),[5],0.184
same,glycan array binding signal (z-score),[6],0.056
same,glycan array binding signal (z-score),[7],2.52
same,glycan array binding signal (z-score),[8],17.3
same,glycan array binding signal (z-score),[9],16.7
same,glycan array binding signal (z-score),[10],0.04
same,glycan array binding signal (z-score),[11],0.123
same,glycan array binding signal (z-score),[12],-0.004
same,glycan array binding signal (z-score),[13],0.009
same,glycan array binding signal (z-score),[14],-0.127
same,glycan array binding signal (z-score),[15],-0.172
same,glycan array binding signal (z-score),[16],-0.162
same,glycan array binding signal (z-score),[17],0.14
same,glycan array binding signal (z-score),[18],0.31
same,glycan array binding signal (z-score),[19],0.111
same,glycan array binding signal (z-score),[20],-0.099
same,glycan array binding signal (z-score),[21],0.071
same,glycan array binding signal (z-score),[22],-0.143
same,glycan array binding signal (z-score),[23],-0.231
same,glycan array binding signal (z-score),[24],0.394
same,glycan array binding signal (z-score),[25],-0.059
